{"source": "ChEMBL document CHEMBL3988442", "about": "“University of Dundee, Small-Polar-MMV Screening Library” (2021)", "note": "Screen size: about 48,000 compounds; about 13,000 (27%) showed an effect of 50% or more. This is one part of the list.", "data": [{"test_system": "Wolbachia pipientis", "test": "Anti-Wolbachia Cell-Based Screen", "type": "functional", "parameters": "scale not given: in the data most compounds retested in dose-response had high values", "conditions": "5 µM", "units": {"Percent Effect": "%"}, "values": [{"smiles": "Cc1nn(C(C)C)c(C)c1CN1CCC(c2cc(C(C)C)n[nH]2)CC1", "Percent Effect": 4.458}, {"smiles": "O=C(c1csc(-c2ncccn2)n1)N1CCCC1Cn1cccn1", "note": "(stereo not given)", "Percent Effect": 100.9}, {"smiles": "CCC(CO)N(Cc1cccs1)C(=O)CNS(=O)(=O)c1cccs1", "note": "(stereo not given)", "Percent Effect": 5.395}, {"smiles": "Nc1nccc(-c2cccc3ccnn23)n1", "Percent Effect": -5.19}, {"smiles": "CC(=O)N1CCC(c2nc3ccc(-c4ccnn4C)cn3n2)CC1.O=C(O)C(F)(F)F", "Percent Effect": 79.91}, {"smiles": "CCN1CCN(C2CCN(Cc3c(C)noc3C)CC2)C1=O", "Percent Effect": -0.1089}, {"smiles": "Cc1nc(CC(=O)N2CCCC2c2nc(C(C)C)no2)cs1", "note": "(stereo not given)", "Percent Effect": -8.92}, {"smiles": "CN1C(Cn2cccn2)C[C@@H]2CN(Cc3nccs3)CC[C@@H]21", "note": "(stereo not given in full)", "Percent Effect": 108}, {"smiles": "Cc1ccccc1CS(=O)(=O)c1nnc(C(C)NC(=O)OC(C)(C)C)o1", "note": "(stereo not given)", "Percent Effect": 85.24}, {"smiles": "CCn1ncc2c1CCCC2NCc1csc(C(C)C)n1", "note": "(stereo not given)", "Percent Effect": -1.873}, {"smiles": "O=C(Cc1ccc(F)cc1)N1CCCCC1c1ccn2ccnc2n1", "note": "(stereo not given)", "Percent Effect": -3.373}, {"smiles": "COc1ccc(NC(=O)N2CCCC(CO)C2)c(C)c1", "note": "(stereo not given)", "Percent Effect": -14.28}, {"smiles": "N#Cc1ccc(NCC(=O)Nc2ccn(Cc3cccnc3)n2)cc1", "Percent Effect": 0.1964}, {"smiles": "CC(=O)NCC(=O)N1CC[C@H](OCC2CC2)[C@@H]1Cc1cccnc1.O=C(O)C(F)(F)F", "Percent Effect": -17.55}, {"smiles": "O=C(O)C(F)(F)F.O=C1CO[C@@H]2CN(CC3CCOC3)C[C@H]2N1Cc1cccc(F)c1", "note": "(stereo not given in full)", "Percent Effect": 18.32}, {"smiles": "Cc1ncc(C(=O)NCCNC(=O)c2ccccc2)s1", "Percent Effect": 117.1}, {"smiles": "Cc1cc(C(=O)N2CCCC(n3cncn3)C2)on1", "note": "(stereo not given)", "Percent Effect": 105.4}, {"smiles": "CC(C)c1nc(CN2CCCC2CN2CCCC2)cs1", "note": "(stereo not given)", "Percent Effect": 11.4}, {"smiles": "CC(NC(=O)NCc1ccc(Cl)s1)c1ccccn1", "note": "(stereo not given)", "Percent Effect": 3.359}, {"smiles": "c1cc2c(cc1-c1noc3c1CN(C1CCC1)CC3)OCO2", "Percent Effect": -7.391}, {"smiles": "Fc1ccc(OCCCNC2=NCCN2)cc1.I", "Percent Effect": 63.04}, {"smiles": "CC(=O)c1cccc(OCCCC(=O)N(C)CC(N)=O)c1", "Percent Effect": -6.7}, {"smiles": "O=C(NCCc1cccnc1)c1nc2c(s1)CCCN2C(=O)C1CC1.O=C(O)C(F)(F)F", "Percent Effect": 99.18}, {"smiles": "CCS(=O)(=O)CC(=O)N1CCCC1c1noc(C2CC2)n1", "note": "(stereo not given)", "Percent Effect": -5.674}, {"smiles": "CN(CC1CC1)C(=O)Cc1csc(-c2ncccn2)n1", "Percent Effect": -2.04}, {"smiles": "Cn1cc(-c2ncc3c(c2C(=O)O)CCN(Cc2ccco2)C3)cn1.O=C(O)C(F)(F)F", "Percent Effect": 100.1}, {"smiles": "Cc1c(S(=O)(=O)N2CCCC2c2nnc(-c3ccsc3)o2)cnn1C", "note": "(stereo not given)", "Percent Effect": 130.9}, {"smiles": "CC(CCO)Nc1cccc(C(F)(F)F)n1", "note": "(stereo not given)", "Percent Effect": -9.729}, {"smiles": "Cc1c(CN2CCc3nc4sccc4c(=O)n3CC2)cnn1C.Cl", "Percent Effect": 100.5}, {"smiles": "COc1cccc2c1CCN(C(=O)NCc1nnc3ccccn13)C2", "Percent Effect": -4.622}, {"smiles": "CCN1CCC(CC(=O)N[C@H](C(=O)O)c2cccc(F)c2F)CC1", "Percent Effect": 0.01063}, {"smiles": "CCSc1ccc(C(=O)N2CCC3(CC2)[C@H](O)C[C@@H]3O)s1", "Percent Effect": 100.2}, {"smiles": "CCn1cc(CN2CCCN(C(=O)C3=NN(C)C(=O)CC3)CC2)cn1", "Percent Effect": 3.458}, {"smiles": "O=C(CNC(=O)Nc1cccc(-c2nccs2)c1)NCCO", "Percent Effect": -9.757}, {"smiles": "Cc1nccc(N2CCN(C3CCOCC3)CC(C(=O)N(C)C)C2)n1", "note": "(stereo not given)", "Percent Effect": 164.8}, {"smiles": "Cc1ccc(=O)n(CC2(O)CCN(Cc3cc(C)c(O)c(C)c3)CC2)n1.O=C(O)CC(O)(CC(=O)O)C(=O)O", "Percent Effect": -13.33}, {"smiles": "Cc1cc(CN(C)C(=O)C2CCCN(C(=O)c3ccc(Cl)cc3)C2)no1", "note": "(stereo not given)", "Percent Effect": -5.924}, {"smiles": "CN(CCN1CCCCC1=O)Cc1cc2cc3c(cc2[nH]c1=O)OCO3", "Percent Effect": 9.765}, {"smiles": "CCC(=O)N1CCCC1C(=O)N1CCC(Cc2ccc(F)cc2)CC1", "note": "(stereo not given)", "Percent Effect": 110.1}, {"smiles": "NC(=O)CN1CCC(C(=O)NCC(O)c2cccc(F)c2)CC1", "note": "(stereo not given)", "Percent Effect": 3.405}, {"smiles": "CS(=O)(=O)NC1CCCN(c2ccc(C#N)cn2)C1", "note": "(stereo not given)", "Percent Effect": 4.469}, {"smiles": "CN(C)C(=O)c1csc(-c2ccoc2)n1", "Percent Effect": -7.541}, {"smiles": "CC(C)c1nccn1-c1cncc(C2CCCN(C3CCCCC3)C2)n1", "note": "(stereo not given)", "Percent Effect": 98.48}, {"smiles": "Cc1nc(C)n(C2CCCN(C(=O)CCCOc3ccccc3)C2)n1", "note": "(stereo not given)", "Percent Effect": 1.016}, {"smiles": "Cc1ccccc1C1CCN(CCn2cc(-c3nccn3C)nn2)C1", "note": "(stereo not given)", "Percent Effect": -7.795}, {"smiles": "CC(C)c1nccn1-c1cccc(C2CCCN(C3CCCC3)C2)n1", "note": "(stereo not given)", "Percent Effect": 0.08562}, {"smiles": "Cc1nc(CN(C)C(=O)c2cccc(CC3CCNCC3)c2)no1", "Percent Effect": -18.2}, {"smiles": "CCn1nc2c(cc1=O)CN(CC(=O)Nc1nncs1)CC2", "Percent Effect": 94.86}, {"smiles": "CS(=O)(=O)N1C[C@@H]2CCN(C(=O)c3cscn3)[C@@H]2C1", "Percent Effect": 118.3}, {"smiles": "Cc1nc(N(C)C2CCCCC2)ncc1C(C)NC(=O)c1cccnc1", "note": "(stereo not given)", "Percent Effect": 7.363}, {"smiles": "CCc1nnc(C2Cc3ccccc3CN2Cc2cc(C)on2)o1", "note": "(stereo not given)", "Percent Effect": 6.832}, {"smiles": "Cc1cc(NC(=O)CN2CCc3cnc(C)nc3C2)on1", "Percent Effect": -3.742}, {"smiles": "COc1ncc(C(=O)NCc2ccccc2)cn1", "Percent Effect": -10.01}, {"smiles": "O=C(NCCCO)Nc1cccc(C[S+]([O-])c2ccccc2)c1", "note": "(stereo not given)", "Percent Effect": 2.569}, {"smiles": "CCOc1ccc(NC(=O)c2scnc2CC)cc1CO", "Percent Effect": -2.962}, {"smiles": "COc1cc(C(=O)NCc2cc(N3CCOCC3)ncn2)ccn1", "Percent Effect": 5.956}, {"smiles": "CC(C)N(Cc1nc2c(cnn2C)c(=O)[nH]1)c1ccccc1", "Percent Effect": -5.677}, {"smiles": "CNS(=O)(=O)c1ccccc1N1CCN(C(=O)C(C)C)CC1", "Percent Effect": -15.34}, {"smiles": "Cc1cc(NC(=O)C(C)NCCn2cccn2)no1", "note": "(stereo not given)", "Percent Effect": 7.799}, {"smiles": "Cn1ncc(C(=O)OCC2CCN(c3ccccc3)C2)c1C(F)F", "note": "(stereo not given)", "Percent Effect": 4.797}, {"smiles": "Cc1nc(C2CCCN(C(=O)CCCn3cccn3)C2)no1", "note": "(stereo not given)", "Percent Effect": 10.77}, {"smiles": "CC1CCN(CCNC(=O)Nc2ccc(F)cc2Cl)CC1", "Percent Effect": 1.976}, {"smiles": "COC(=O)c1cc(NC(=O)CCc2cscn2)ccc1C", "Percent Effect": -13.27}, {"smiles": "CNC(=O)c1ccc(CNC(=O)c2ccc(Cl)cc2F)cc1", "Percent Effect": 6.561}, {"smiles": "Cn1cc(CN2C[C@@H]3CN(Cc4ccoc4)CCO[C@@H]3C2)cn1.O=C(O)C(F)(F)F.O=C(O)C(F)(F)F", "Percent Effect": 1.152}, {"smiles": "CCc1c(C)nn(C)c1NC(=O)N1CCCOC(Cn2cccn2)C1", "note": "(stereo not given)", "Percent Effect": -2.471}, {"smiles": "Cc1ccsc1C(=O)N1CCCn2c(nc(CN(C)C)cc2=O)C1.O=C(O)C(F)(F)F", "Percent Effect": -10.18}, {"smiles": "CCC(CNC(=O)c1nc(=O)[nH][nH]1)Oc1cccc(C(F)(F)F)c1", "note": "(stereo not given)", "Percent Effect": -1.128}, {"smiles": "O=C(O)C(F)(F)F.O=C(O)C(F)(F)F.c1cc(CNCC2OCCc3cn(CC4CC4)nc32)cs1", "note": "(stereo not given)", "Percent Effect": -9.045}, {"smiles": "CC/N=c1\\nc(NCC)nc2n1C(O)(Nc1cccc(C)c1C)CS2", "note": "(stereo not given)", "Percent Effect": 97.63}, {"smiles": "Cc1cc2n(n1)CC(CNCCc1cnn(C)c1)CN2", "note": "(stereo not given)", "Percent Effect": -15.02}, {"smiles": "NC(=O)c1cc(C2CCCN(CCCOc3ccccc3)C2)n[nH]1", "note": "(stereo not given)", "Percent Effect": -3.314}, {"smiles": "CCC(=O)N1CCC(NC2CCCC2)C1", "note": "(stereo not given)", "Percent Effect": -2.557}, {"smiles": "COc1cccc(-c2noc3c2CN(c2nc(C)ncc2C)CC3)c1", "Percent Effect": -35.21}, {"smiles": "CCn1c(CN2CCCC2)nnc1C1CCN(Cc2cccnc2)CC1", "Percent Effect": -3.145}, {"smiles": "CC(C)C[C@@H]1N[C@H](C(=O)NC2CCOCC2)Cc2c[nH]c3cccc1c23", "Percent Effect": -3.699}, {"smiles": "O=C(CS(=O)(=O)Cc1ccccc1)NC1CCCCNC1=O", "note": "(stereo not given)", "Percent Effect": 109}, {"smiles": "CC(Sc1nnnn1C1CCOCC1)C(F)(F)F", "note": "(stereo not given)", "Percent Effect": 4.015}, {"smiles": "O=C(C1CCC1)N1CCN(Cc2ccc(F)cc2)[C@H]2CS(=O)(=O)C[C@H]21", "Percent Effect": 11.26}, {"smiles": "Cc1ccc(N2CCC3(CCC(=O)N3Cc3ccncc3)CC2)nn1.O=C(O)C(F)(F)F", "Percent Effect": 117.9}, {"smiles": "Cc1ccc(-c2nc(C(=O)N(C)CC(=O)N3CCCC3)cs2)c(C)c1", "Percent Effect": 2.536}, {"smiles": "O=C(Cc1c[nH]c(=O)[nH]c1=O)N1CCCCC1CCc1cccc(O)c1", "note": "(stereo not given)", "Percent Effect": 2.49}, {"smiles": "Cc1ccc(N(C)[C@@H]2CC[C@@H]3CN(C(=O)Cc4cccs4)C[C@@H]32)nn1", "Percent Effect": 112.9}, {"smiles": "O=C(C1CCOCC1)N1CC[C@@H](O)[C@@H]1Cc1ccncc1", "Percent Effect": 93.36}, {"smiles": "CSC(C)(C)CNC(=O)NCc1cccc(-n2cncn2)c1", "Percent Effect": 2.602}, {"smiles": "CSC1(CNC(=O)NC(C)c2ccc(F)c(F)c2)CCOCC1", "note": "(stereo not given)", "Percent Effect": -14.87}, {"smiles": "CCc1nc(CN2CCCN(C(=O)c3c(C)noc3C)CC2)cs1", "Percent Effect": -12.93}, {"smiles": "COc1ccc(CN2CCOC3(CCCN(C(C)=O)C3)C2)cc1.O=C(O)C(F)(F)F", "note": "(stereo not given)", "Percent Effect": -1.413}, {"smiles": "CCc1nc2c(NCC3COc4cc(OC)ccc4C3)ncnc2o1", "note": "(stereo not given)", "Percent Effect": -96.33}, {"smiles": "CCC(CNC(=O)c1ccc(F)cc1F)N1CCc2ccccc2C1", "note": "(stereo not given)", "Percent Effect": 10.38}, {"smiles": "CC(C)(NC(=O)Cc1ccccc1F)C(C)(C)C(=O)O", "Percent Effect": 10.54}, {"smiles": "CC(C)CC(NC(=O)c1cccc(F)c1F)C(=O)Nc1cc[nH]n1", "note": "(stereo not given)", "Percent Effect": -2.094}, {"smiles": "COCCN1CC2(CCOCC2)c2cc(NC(=O)C3CC=CC3)ccc21.O=C(O)C(F)(F)F", "Percent Effect": 98.06}, {"smiles": "CC(C)=CCC1(CO)CCCN(S(=O)(=O)N2CCCC2)C1", "note": "(stereo not given)", "Percent Effect": -19.27}, {"smiles": "CN(Cc1cc(C2CC2)on1)C(=O)C(c1cccnc1)N1CCCC1", "note": "(stereo not given)", "Percent Effect": -7.414}, {"smiles": "O=C1CC2(CCN(C(=O)c3csc(-c4ccccc4)n3)C2)C(=O)N1", "note": "(stereo not given)", "Percent Effect": 6.339}, {"smiles": "Cc1cc(N2CCOC(CN)C2)nc(-c2ccccc2)n1", "note": "(stereo not given)", "Percent Effect": 6.388}, {"smiles": "Cc1nc(C)n(CC(=O)N2CCCC(c3nc(C)n4c(C)csc34)C2)n1", "note": "(stereo not given)", "Percent Effect": 71.32}, {"smiles": "CC(C)S(=O)(=O)C(C)C(=O)NCc1ccccc1COc1ccccc1", "note": "(stereo not given)", "Percent Effect": 92.84}, {"smiles": "COc1ccc(OC2CCN(C(=O)C(C)Cn3cccn3)CC2)cc1", "note": "(stereo not given)", "Percent Effect": -7.925}]}]}
